# HT1080-NT tox: kills 2HG-producing HT-1080-NT fibrosarcoma cells. HT-1080-NT fibrosarcoma viability, CellTiter-Glo ATP luminescence, 48 h. Potency, µM (doses to about 46.1 µM), without a hit: at the top dose activity, negative = less viability, actives largely listed as cytotoxic. 360,000 compounds, 1.6% hits;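 note: NT is the 2HG producing partner of a matched IDH1 knockdown line; potency is the fitted concentration of half-maximal effect; 0% = DMSO-treated cells and -100% = media-only wells without cells; nearly all actives have a fitted effect of over 55% in size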
#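 750 cells/well, RPMI + 5% FBS; 2 h settle, compound pin-transfer, 48 h at 37 degrees C. CellTiter-Glo 10 min RT, luminescence. Normalized to DMSO and media-only wells.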
# IL1B secr inh: blocks inflammasome-driven IL-1 beta release; THP-1 LPS/ATP IL-1B secretion, AlphaLISA, 16 h; hits give low values; activity change, % at 57.5 µM; 360,000 compounds, 4.7% hits; AID 743279; in the data active = activity change below about -50%; inconclusive = mostly about -30% to -49%
#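 Secreted IL-1B measured by AlphaLISA bead assay after 16 h compound exposure of THP-1 cells; compounds (final up to 57.5 uM) added 1 h before LPS (250 ng/mL) and ATP (1.25 mM) stimulation; lower signal means less secretion.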
# DT40 TDP1 CPT: DT40-hTDP1 cell growth loss with CPT | chicken DT40 Tdp1-/-;hTDP1 cells + 20 nM CPT, ATP luminescence, 48 h | 420,000 compounds, 12% hits | Potency, µM (highest dose often 46.2 µM), for the others: top-dose activity change, negative = growth inhibition, usual class: inhibitors; note: potency is the fitted concentration of half-maximal effect; nearly all actives have a fitted effect of over 55% in size
#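 Chicken DT40 Tdp1-/- cells complemented with human TDP1, 400 cells/well, exposed to compounds plus 20 nM camptothecin for at least 48 h at 37 C; viability read as ATP content by CellTiter-Glo luminescence.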
# HT1080 IDH1KD tx: HT-1080 IDH1 knockdown cell toxicity (counter line). HT-1080 IDH1 knockdown viability, ATP luminescence, 48 h. Potency, µM (titrated, usually from 46.1 µM), inactives show at the top dose activity, negative = toxicity, actives largely listed as cytotoxic. 360,000 compounds, 2% hits. AID 686971;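 note: potency is the fitted concentration of half-maximal effect; 0% = DMSO wells and -100% = cell-free medium wells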
#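 Viability of IDH1-knockdown HT-1080 fibrosarcoma cells was assessed by CellTiter-Glo after 48 h at 37 °C with titrated compound; concentration-effect curves were classified by fit quality and response size.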
# TDP1 cell noCPT: qHTS for Inhibitors of human tyrosyl-DNA phosphodiesterase 1 (TDP1): qHTS in cells in absence of CPT; DT40 Tdp1-/- hTDP1 cells, no CPT, ATP luminescence, 48 h; Potency, µM (series often up to 46.2 µM), without a hit: top-dose activity change, negative = growth inhibition, hits mostly inhibitors; 420,000 compounds, 15% hits; note: potency is the fitted concentration of half-maximal effect; nearly all actives have a fitted effect of over 55% in size
#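 Seeded 400 DT40-hTDP1 cells/well (vehicle DMSO, no 20 nM CPT); pinned compounds; ≥48 hr at 37 °C; CellTiter-Glo luminescence as viability measure.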
# Starred values were filed as active, the others as inactive; ? = inconclusive; · = no result shown; ! = not active in a repeat; [ ] = dose if it differs, or a comment. Rows were chosen to be rich in hits. Some 19% of all compounds tested hit in one or more screens of this group. Unless noted, calls come from the whole dose curve; as a rule, active = well fitted curve in the direction sought with a large enough effect; inconclusive = small, poorly fitted or top-dose-only effect, or another doubt; inactive = no such curve, though single readings can be large; an effect the other way counts as inactive or inconclusive. Unless noted, % is set by controls: 0 for no effect and ±100 for the full control effect.
SMILES,HT1080-NT tox,IL1B secr inh,DT40 TDP1 CPT,HT1080 IDH1KD tx,TDP1 cell noCPT
OCC[C@@H]1C[C@H](O)[C@@H](O)[C@@]2(OCc3cc(C(F)(F)F)ccc32)O1,13.5%,4.7,-3.0%,8.9%,-17.7%
CC(=O)c1ccc(N2C(=O)N(CC(=O)c3ccc(C)cc3)c3ccccc3S2(=O)=O)cc1,·,·,?,·,23.1µM*
COCCc1ccc(OC2(C)CCN(Cc3ccc(OC)c4ccccc34)C2)cc1 (centres undefined),?,11.2,?,?,16.4µM*
C/C(=N\Nc1nc(C)cc(C)n1)c1ccc(C)o1,11.2%,-1.6,4.5%,6.1%,0.2%
Cc1ccccc1CNC(=O)C(=O)NCCC1CCCCN1S(=O)(=O)c1cccs1 (centres undefined),-7.6%,-23.5,18.4µM*,-28.7%,?
CC1CN(C(=O)c2cccc(S(=O)(=O)N3CCOCC3)c2)CC(C)O1 (centres undefined),3.0%,17.0,-3.6%,?,1.0%
CCOC(=O)c1ccc(NC(=O)Cn2nc(C)c3nn(-c4ccc(Cl)cc4)c(C)c3c2=O)cc1,·,·,-20.5%,·,?
CC(C)(C)C(=O)c1c(N)[nH]c(C(=O)c2ccccc2)c1-c1ccc(Br)cc1,2.8%,7.0,20.6µM*,-8.8%,23.1µM*
CCc1sc(C(=O)NCc2cc(C)n(C)n2)cc1Br,?,21.2,?,15.8µM*,?
Cc1ccc(-n2ncc(C(=O)NCCN3CCCC3)c2C2CCN(C(=O)OC(C)(C)C)CC2)cc1C,·,·,16.4µM*,·,?
COc1ncc(-c2ccc(N3C(c4ccc([N+](=O)[O-])cc4)=Cc4ccccc4C3CC(C)=O)cc2)cn1 (centres undefined),5.1%,7.9,?,12.0%,?
Cc1cc(NC(=O)CSc2nnc(Cc3ccccc3)o2)no1,15.5%,11.4,5.7%,23.6%,1.4%
Cc1ccc(N(C)S(=O)(=O)c2nnc(NC(=O)C3CCCCC3)s2)cc1,·,·,4.0%,·,-11.2%
Cc1ccc(CSc2nc3ccncc3[nH]2)cc1,?,-16.7,?,?,14.6µM*
O=C(OC(C(=O)Nc1cc(Cl)cc(Cl)c1)c1ccccc1)C1=COCCO1 (centres undefined),-0.2%,-50.9*,?,-1.1%,18.4µM*
COc1ccc(-c2cc3nc(-c4ccccc4)cc(N4CCC(O)CC4)n3n2)cc1,18.4µM*,-151.5*,?,?,?
Cc1cc(NC2CCCCC2)nc(NCc2ccccc2)n1,?,-74.3*,4.61µM*,?,4.61µM*
COc1ccc(C(CC(=O)NCc2ccccc2)N2Cc3ccccc3C2=O)cc1 (centres undefined),·,·,?,·,23.1µM*
Cc1cc(O)c(-c2n[nH]c3c2C(c2cccc(O)c2)N(Cc2cccnc2)C3=O)cc1Cl (centres undefined),-29.4%,-16.5,?,?,-28.2%
CCC(C)[C@H]1CNCCN1CCCc1cc(OC)c(OC)c(OC)c1 (some centres undefined),7.5%,11.2,5.7%,7.3%,3.2%
CC(=O)Nc1nonc1-c1nnc(SCC(=O)Nc2ccc(C)c(Cl)c2)n1-c1ccccc1,·,·,?,·,16.4µM*
Cc1ccccc1CC(=O)Nc1ccon1,-1.2%,4.6,-22.2%,3.2%,0.8%
Cc1nn(CCC(=O)NC(C)C)c(=O)c2nn(-c3ccccc3)c(C)c12,·,·,-11.5%,·,-7.9%
COc1cccc(C(=O)N2CCC[C@H]2C(=O)N2CCC[C@H]2C(=O)NCc2ccccn2)c1,22.1%,19.7,6.2%,5.6%,4.4%
COc1ccccc1-n1c(SCC(=O)N2CCOCC2)nc(O)c(Cc2ccccc2)c1=O,0.1%,14.7,-17.2%,0.9%,-5.4%
SMILES,HT1080-NT tox,IL1B secr inh,DT40 TDP1 CPT,HT1080 IDH1KD tx,TDP1 cell noCPT
CCOC(=O)c1nc(Nc2ccc(C(C)=O)cc2)c2ccccc2n1,-3.7%,-10.6,16.4µM*,4.1%,14.6µM*
CC(=O)c1cccc(Nc2nc(-c3sc(N)nc3C)cs2)c1,-2.7%,-2.9,11.6µM*,-1.8%,16.4µM*
Cc1onc(-c2ccccc2)c1C(=O)Nc1sc2c(c1C#N)CCC(C)C2 (centres undefined),12.6µM*,-22.2,?,0.2%[9.24 µM],?
Oc1c(C=C2N=c3ccccc3=N2)sc(=S)n1-c1ccc2ccccc2c1,22.5%,47.5,20.6µM*,-0.6%,-22.5%
C[C@@H]1c2ccccc2CN1CC1=NCCN1,·,·,?,·,-27.7%
O=C(C[C@H]1C[C@H](C(=O)N2CCOCC2)[C@@]2(CCC3CCCC3)c3[nH]c4cc(-c5ccco5)ccc4c3CCN2C1=O)NCc1cccc(C(F)(F)F)c1,-29.7%,-52.8*,16.4µM*,?,?
O=C(NCC1CCCO1)C1CC(c2ccc(Cl)c(Cl)c2)=NO1 (centres undefined),-0.3%,10.3,18.4µM*,7.5%,?
Cc1cccc(C)c1NC(=O)COC(=O)c1cccc2c1C(=O)c1ccccc1C2=O,-3.7%,-6.4,11.6µM*,-6.5%,8.2µM*
C[N+]1(CC(=O)OCCCC2CCCCC2)CCCC1,9.2%,25.6,-27.8%,-2.1%,20.6µM*
CCCCCN(C(=O)CCC(=O)OC(C)C(=O)c1ccc(CC)cc1)c1c(N)n(CCCC)c(=O)[nH]c1=O (centres undefined),-10.3%,-23.4,?,-0.4%,-27.0%
CCc1cccc(OCC(=O)Nc2ccccc2N2CCCC2)c1,-0.3%,-7.5,?,3.5%,?
CC1(C)CC(=O)C2=C(C1)NC(Nc1nc3ccccc3o1)=NC21CCCCC1,2.3%,24.0,?,4.6%,23.1µM*
Fc1ccc(-n2cc(-c3ccccc3)c3c(NN4CCOCC4)ncnc32)cc1,10.9%,-72.6*,?,5.0%,23.1µM*
CC(=O)Nc1ccc(C)cc1-c1nc2ccccc2n(Cc2cccc(Br)c2)c1=O,·,·,-17.8%,·,-11.4%
CC(C)COCC(CN(Cc1ccccc1)c1ccccc1)N1CCCC1 (centres undefined),16.4µM*,-82.6*,10µM*!,15.8µM*,25.9µM*
CCN(CCNC(=O)C1CCN(S(=O)(=O)c2c(C)noc2C)CC1)c1ccccc1,-3.9%,4.8,?,-1.4%,23.1µM*
O=C(Nc1ccccc1)OC(CN1CCCCC1)C(F)(F)F (centres undefined),7.3%,-3.6,2.1%,10.8%,8.3%
CC(Sc1nnc(C2CC2)n1N)C(=O)NC1CCCCC1C (centres undefined),1.3%,10.4,5.6%,1.7%,-17.9%
Cc1cc(C(=O)Nc2nc(-c3ccccn3)cs2)ccc1[N+](=O)[O-],-18.7%,107.5,2.31µM*,?,2.91µM*

# Screening results: PubChem BioAssay, National Center for Advancing Translational Sciences (NCATS)
